Laboratory results from PMC7862700, “An all-to-all approach to the identification of sequence-specific readers for epigenetic DNA modifications on cytosine”.

What was measured:
Experiment in all cases: DAPPL (digital affinity profiling via proximity ligation, sequencing); 10 mM Tris-HCl pH 7.5, 50 mM NaCl, 1 mM DTT, 4% glycerol, room temperature, 30 min; GST-TFs on glutathione beads, 16-mer random dsDNA library, 0.1% formaldehyde crosslink after washing; high values mean tight binding
Conditions in all cases: protein: recombinant; tags: N-terminal GST; dsDNA, one strand shown
FLI1 = molecular target: T1, FLI1 (Homo sapiens, UniProt Q01543 1-452)
T1 sequence: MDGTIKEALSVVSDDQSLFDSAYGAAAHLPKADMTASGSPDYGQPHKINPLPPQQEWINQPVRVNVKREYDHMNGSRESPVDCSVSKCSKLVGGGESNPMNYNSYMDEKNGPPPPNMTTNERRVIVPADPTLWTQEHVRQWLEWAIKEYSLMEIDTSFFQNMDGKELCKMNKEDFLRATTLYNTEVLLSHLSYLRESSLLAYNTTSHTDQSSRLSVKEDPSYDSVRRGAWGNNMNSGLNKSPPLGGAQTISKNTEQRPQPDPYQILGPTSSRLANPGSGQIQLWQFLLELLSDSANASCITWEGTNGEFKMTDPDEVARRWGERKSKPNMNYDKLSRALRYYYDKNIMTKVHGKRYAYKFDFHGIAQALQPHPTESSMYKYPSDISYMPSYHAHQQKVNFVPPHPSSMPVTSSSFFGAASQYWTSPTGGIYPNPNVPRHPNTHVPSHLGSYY
Summary of the method: (§1)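 A tag-only sample was pooled with DNA-barcoded human transcription factors that had been expressed in yeast as GST fusions and captured on glutathione beads. The pools were incubated for 30 min at room temperature with 200 nmole of a random double-stranded 16-mer DNA library in Tris/NaCl/DTT/glycerol buffer, then washed, crosslinked with 0.1% formaldehyde, proximity-ligated (BsaI/T4 ligase, 1 h, 37 °C), PCR-amplified and sequenced on an Illumina NextSeq500. Binding signal is each hexamer's read frequency for a factor divided by its frequency for the tag-only sample.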

ELK1 = molecular target: T2, ELK1 (Homo sapiens, UniProt P19419 1-428)
T2 sequence: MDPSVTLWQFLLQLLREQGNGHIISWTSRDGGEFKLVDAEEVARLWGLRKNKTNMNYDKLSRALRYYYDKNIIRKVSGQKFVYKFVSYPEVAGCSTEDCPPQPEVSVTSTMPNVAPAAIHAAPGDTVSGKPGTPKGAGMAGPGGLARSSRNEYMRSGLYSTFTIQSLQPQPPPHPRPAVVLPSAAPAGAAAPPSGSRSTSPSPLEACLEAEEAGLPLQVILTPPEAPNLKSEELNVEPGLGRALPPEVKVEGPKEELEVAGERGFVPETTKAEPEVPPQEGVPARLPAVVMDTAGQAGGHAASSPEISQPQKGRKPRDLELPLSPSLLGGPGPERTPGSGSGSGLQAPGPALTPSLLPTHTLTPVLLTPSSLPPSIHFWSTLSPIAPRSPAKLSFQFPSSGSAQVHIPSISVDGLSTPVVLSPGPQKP
Summary of the method: as §1

GABPA = molecular target: T3, GABPA (Homo sapiens, UniProt Q06546 1-454)
T3 sequence: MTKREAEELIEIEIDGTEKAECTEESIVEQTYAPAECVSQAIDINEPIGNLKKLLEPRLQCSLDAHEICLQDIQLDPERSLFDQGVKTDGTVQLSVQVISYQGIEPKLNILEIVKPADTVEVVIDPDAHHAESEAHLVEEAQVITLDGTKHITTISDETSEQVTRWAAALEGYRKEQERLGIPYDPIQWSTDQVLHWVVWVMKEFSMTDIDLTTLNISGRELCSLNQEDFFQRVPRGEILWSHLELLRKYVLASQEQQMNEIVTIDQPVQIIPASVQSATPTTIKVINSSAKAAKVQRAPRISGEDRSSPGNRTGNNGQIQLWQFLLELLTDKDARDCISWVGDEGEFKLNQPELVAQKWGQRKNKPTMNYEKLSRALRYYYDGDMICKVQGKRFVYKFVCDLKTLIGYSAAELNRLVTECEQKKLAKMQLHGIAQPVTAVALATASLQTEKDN
Summary of the method: as §1

ERG = molecular target: T4, ERG (Homo sapiens, UniProt P11308 1-479)
T4 sequence: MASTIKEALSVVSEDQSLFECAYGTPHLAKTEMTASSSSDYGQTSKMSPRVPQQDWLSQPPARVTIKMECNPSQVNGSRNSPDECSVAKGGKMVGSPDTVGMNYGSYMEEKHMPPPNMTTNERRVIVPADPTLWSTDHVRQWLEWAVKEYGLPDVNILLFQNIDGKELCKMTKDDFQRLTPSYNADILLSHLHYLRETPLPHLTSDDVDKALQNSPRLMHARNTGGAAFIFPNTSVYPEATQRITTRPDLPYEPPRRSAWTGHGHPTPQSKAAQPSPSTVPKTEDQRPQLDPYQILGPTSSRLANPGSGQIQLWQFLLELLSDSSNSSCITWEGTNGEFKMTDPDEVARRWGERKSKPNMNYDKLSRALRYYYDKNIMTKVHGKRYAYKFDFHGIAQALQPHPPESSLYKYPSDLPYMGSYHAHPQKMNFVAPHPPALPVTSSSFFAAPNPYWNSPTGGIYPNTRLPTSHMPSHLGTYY
Summary of the method: as §1

ELF1 = ELF1 (Homo sapiens, UniProt P32519 1-619)
Summary of the method: as §1

EHF = molecular target: T5, EHF (Homo sapiens, UniProt Q9NZC4 1-300)
T5 sequence: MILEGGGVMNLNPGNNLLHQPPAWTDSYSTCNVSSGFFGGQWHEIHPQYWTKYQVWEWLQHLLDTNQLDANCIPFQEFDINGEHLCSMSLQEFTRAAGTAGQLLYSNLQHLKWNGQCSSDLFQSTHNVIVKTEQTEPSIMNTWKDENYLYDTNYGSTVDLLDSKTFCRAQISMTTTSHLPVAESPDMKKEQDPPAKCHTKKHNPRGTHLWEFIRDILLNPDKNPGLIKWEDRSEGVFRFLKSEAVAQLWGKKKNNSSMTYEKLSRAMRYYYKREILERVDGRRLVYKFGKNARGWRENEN
Summary of the method: as §1

SPI1 = SPI1 (Homo sapiens, UniProt P17947 1-270)
Summary of the method: as §1

SPIB = SPIB (Homo sapiens, UniProt Q01892 1-262)
Summary of the method: as §1

ELK3 = molecular target: T6, ELK3 (Homo sapiens, UniProt P41970 1-407)
T6 sequence: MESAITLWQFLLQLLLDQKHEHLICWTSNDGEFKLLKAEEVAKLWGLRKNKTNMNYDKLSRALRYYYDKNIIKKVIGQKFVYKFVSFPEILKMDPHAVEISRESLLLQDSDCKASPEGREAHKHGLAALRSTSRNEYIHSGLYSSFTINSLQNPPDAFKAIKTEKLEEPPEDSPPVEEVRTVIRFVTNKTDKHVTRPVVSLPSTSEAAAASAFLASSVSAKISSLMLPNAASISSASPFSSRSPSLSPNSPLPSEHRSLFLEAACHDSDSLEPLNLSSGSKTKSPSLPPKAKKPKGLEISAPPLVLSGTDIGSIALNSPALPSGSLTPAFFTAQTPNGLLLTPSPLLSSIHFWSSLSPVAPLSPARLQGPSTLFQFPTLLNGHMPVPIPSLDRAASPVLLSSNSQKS
Summary of the method: as §1

ELF1, sequence (P32519 whole entry): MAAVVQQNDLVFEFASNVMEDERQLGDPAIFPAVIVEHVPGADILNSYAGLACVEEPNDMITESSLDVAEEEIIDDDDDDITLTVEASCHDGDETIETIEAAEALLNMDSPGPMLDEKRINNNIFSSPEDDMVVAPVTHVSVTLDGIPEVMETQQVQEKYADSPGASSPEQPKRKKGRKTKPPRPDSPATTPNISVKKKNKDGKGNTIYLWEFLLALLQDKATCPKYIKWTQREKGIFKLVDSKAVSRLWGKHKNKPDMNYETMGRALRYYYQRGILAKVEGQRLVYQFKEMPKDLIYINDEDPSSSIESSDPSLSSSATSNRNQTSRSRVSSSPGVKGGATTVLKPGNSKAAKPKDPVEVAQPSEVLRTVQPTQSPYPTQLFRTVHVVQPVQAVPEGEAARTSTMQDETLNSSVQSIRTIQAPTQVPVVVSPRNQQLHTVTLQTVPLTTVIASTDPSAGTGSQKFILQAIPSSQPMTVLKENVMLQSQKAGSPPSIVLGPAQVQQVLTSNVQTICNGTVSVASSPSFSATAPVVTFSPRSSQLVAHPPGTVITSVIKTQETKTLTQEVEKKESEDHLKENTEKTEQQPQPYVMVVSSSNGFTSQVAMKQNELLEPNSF
SPIB, sequence (Q01892 whole entry): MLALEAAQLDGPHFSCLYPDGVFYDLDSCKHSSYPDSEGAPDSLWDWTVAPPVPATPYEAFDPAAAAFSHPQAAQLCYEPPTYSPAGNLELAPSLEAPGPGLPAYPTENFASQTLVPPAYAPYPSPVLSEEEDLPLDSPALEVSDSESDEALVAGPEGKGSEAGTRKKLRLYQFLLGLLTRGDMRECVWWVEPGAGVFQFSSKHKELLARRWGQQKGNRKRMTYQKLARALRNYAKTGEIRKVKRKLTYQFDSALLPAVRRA

Sequence | binding signal (FLI1) | binding signal (ELK1) | binding signal (GABPA) | binding signal (ERG) | binding signal (ELF1) | binding signal (EHF) | binding signal (SPI1) | binding signal (SPIB) | binding signal (ELK3)
CCTGGT | 1.28 fold enrichment (6-mer frequency, TF over GST control) | 1.34 fold enrichment (6-mer frequency, TF over GST control) | 1.4 fold enrichment (6-mer frequency, TF over GST control) | 1.29 fold enrichment (6-mer frequency, TF over GST control) | 1.44 fold enrichment (6-mer frequency, TF over GST control) | 1.47 fold enrichment (6-mer frequency, TF over GST control) | 1.4 fold enrichment (6-mer frequency, TF over GST control) | 1.52 fold enrichment (6-mer frequency, TF over GST control) | 1.33 fold enrichment (6-mer frequency, TF over GST control)
GTAATC | 1.16 fold enrichment (6-mer frequency, TF over GST control) | 1.14 fold enrichment (6-mer frequency, TF over GST control) | 1.32 fold enrichment (6-mer frequency, TF over GST control) | 1.08 fold enrichment (6-mer frequency, TF over GST control) | 1.16 fold enrichment (6-mer frequency, TF over GST control) | 1.19 fold enrichment (6-mer frequency, TF over GST control) | 1.13 fold enrichment (6-mer frequency, TF over GST control) | 1.09 fold enrichment (6-mer frequency, TF over GST control) | 1.11 fold enrichment (6-mer frequency, TF over GST control)
CACTCA | 1.06 fold enrichment (6-mer frequency, TF over GST control) | 1.17 fold enrichment (6-mer frequency, TF over GST control) | 1.25 fold enrichment (6-mer frequency, TF over GST control) | 1.16 fold enrichment (6-mer frequency, TF over GST control) | 1.24 fold enrichment (6-mer frequency, TF over GST control) | 1.19 fold enrichment (6-mer frequency, TF over GST control) | 1.08 fold enrichment (6-mer frequency, TF over GST control) | 1.21 fold enrichment (6-mer frequency, TF over GST control) | 1.19 fold enrichment (6-mer frequency, TF over GST control)
TCCCGC | 1.48 fold enrichment (6-mer frequency, TF over GST control) | 1.53 fold enrichment (6-mer frequency, TF over GST control) | 1.4 fold enrichment (6-mer frequency, TF over GST control) | 1.42 fold enrichment (6-mer frequency, TF over GST control) | 1.47 fold enrichment (6-mer frequency, TF over GST control) | 1.52 fold enrichment (6-mer frequency, TF over GST control) | 1.37 fold enrichment (6-mer frequency, TF over GST control) | 1.48 fold enrichment (6-mer frequency, TF over GST control) | 1.46 fold enrichment (6-mer frequency, TF over GST control)
CTTTAC | 1.24 fold enrichment (6-mer frequency, TF over GST control) | 1.43 fold enrichment (6-mer frequency, TF over GST control) | 1.51 fold enrichment (6-mer frequency, TF over GST control) | 1.31 fold enrichment (6-mer frequency, TF over GST control) | 1.4 fold enrichment (6-mer frequency, TF over GST control) | 1.38 fold enrichment (6-mer frequency, TF over GST control) | 1.4 fold enrichment (6-mer frequency, TF over GST control) | 1.41 fold enrichment (6-mer frequency, TF over GST control) | 1.47 fold enrichment (6-mer frequency, TF over GST control)
GTAATT | 1.23 fold enrichment (6-mer frequency, TF over GST control) | 1.1 fold enrichment (6-mer frequency, TF over GST control) | 1.19 fold enrichment (6-mer frequency, TF over GST control) | 1.19 fold enrichment (6-mer frequency, TF over GST control) | 1.22 fold enrichment (6-mer frequency, TF over GST control) | 1.21 fold enrichment (6-mer frequency, TF over GST control) | 1.25 fold enrichment (6-mer frequency, TF over GST control) | 1.23 fold enrichment (6-mer frequency, TF over GST control) | 1.29 fold enrichment (6-mer frequency, TF over GST control)
CCCCGG | 1.19 fold enrichment (6-mer frequency, TF over GST control) | 1.18 fold enrichment (6-mer frequency, TF over GST control) | 1.15 fold enrichment (6-mer frequency, TF over GST control) | 1.3 fold enrichment (6-mer frequency, TF over GST control) | 1.22 fold enrichment (6-mer frequency, TF over GST control) | 1.24 fold enrichment (6-mer frequency, TF over GST control) | 1.16 fold enrichment (6-mer frequency, TF over GST control) | 1.27 fold enrichment (6-mer frequency, TF over GST control) | 1.2 fold enrichment (6-mer frequency, TF over GST control)
